IEC-6 tox – kills IEC-6 intestinal cells in KLF5 counter-screen; IEC-6 cytotoxicity, luminescence viability; inhibition, % at 5 µM; hit rate 0.78% among 290,000; in the data active = inhibition above about 22%
Ba/F3 V617F tox – lowers viability of Ba/F3 cells expressing EpoR and JAK2V617F. ATP luminescence. inhibition, % at 5.6 µM. hit rate 1.1% among 220,000. AID 1446;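 active = inhibition above the campaign mean plus 3 SD over all tested compounds, cut at about 24% in these data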;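 also: cytokine-independent growth of Ba/F3 cells driven by EpoR plus mutant JAK2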
BaF3 parental – parental Ba/F3 viability inhibition as JAK2V617F counter-screen; CellTiter-Glo ATP luminescence; inhibition, % at 5.6 µM; hit rate 1.1% among 220,000; AID 1486;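 active = inhibition above a per-campaign cutoff, the mean inhibition of all tested compounds plus 3 SD, cut at about 27% in these data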
KLF5 inh – inhibitors of KLF5 expression | DLD-1 KLF5 promoter-luciferase reporter, luminescence | inhibition, % at 5 µM | hit rate 0.23% among 290,000 | AID 1700;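 active = inhibition above a per-plate limit of that plate's mean compound inhibition plus 3 SD, cut at about 60% in these data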;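 also: higher means less KLF5 promoter-driven luciferase light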
APP transl inh – APP translation inhibition; SH-SY5Y APP 5'UTR-luciferase reporter, luminescence; inhibition, % at 2 µM; hit rate 0.82% among 190,000; AID 1285;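 active = inhibition above a set limit, derived from the sample mean plus 3 SD, cut at about 45% in these data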
aSyn 5UTR inh – 5' untranslated region of α-synuclein, MLPCN primary screen; alpha-synuclein 5'UTR reporter, inhibitor activity; inhibition, % (tested at 7.5 µM); hit rate 0.82% among 300,000; AID 1813; in the data active = inhibition above about 60%;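 also: H4 neuroglioblastoma cells stably carrying SNCA 5'UTR luciferase fusion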
BaF3 parental 2 – parental Ba/F3 viability inhibition for JAK2V617F counter-screen; shares compounds with Ba/F3 V617F tox; CellTiter-Glo luminescence; cells kept alive by added IL-3; inhibition, % at 5.6 µM; hit rate 31% among 580; AID 1520;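 active = cell growth inhibition above the hit limit set in the earlier mutant JAK2 cell screen, cut at about 27% in these data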
JAK2V617F conf – confirmation: loss of viability in JAK2V617F-dependent Ba/F3 cells | shares compounds with Ba/F3 V617F tox | inhibition, % at 5.6 µM | hit rate 66% among 580 | Ba/F3 EpoR-JAK2V617F viability, CellTiter-Glo luminescence;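 active = mean inhibition above the hit cutoff derived in the earlier primary screen, cut at about 25% in these data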;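 also: higher means lower luminescence from reduced cell ATP and viability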
Numbers stand for hits; i = inactive; nt = no result given. Compounds with a hit are over-represented: about 2.2% of the library has one in this group of screens.

SMILES	IEC-6 tox	Ba/F3 V617F tox	BaF3 parental	KLF5 inh	APP transl inh	aSyn 5UTR inh	BaF3 parental 2	JAK2V617F conf
O=C(N/N=C/c1ccccc1)c1ccco1	i	i	i	i	nt	i	nt	nt
Cc1cc(C)cc(NC(=O)CSc2nnc(CN3CCOCC3)n2C)c1	i	95	i	i	i	i	i	i
O=C(NNC(=O)c1ccc([N+](=O)[O-])o1)c1ccccc1	i	i	i	i	i	i	nt	nt
Nc1cccc(C2=Nc3cccc4cccc(c34)N2)c1	i	53	i	i	i	i	i	i
CCOc1ccc(C(=O)N(Cc2ccc(OC)cc2)Cc2cc3cc(OC)ccc3[nH]c2=O)cc1	i	46.5	i	i	i	i	i	i
O=c1oc2ccc(Cl)cc2nc1/C=C(\O)c1ccco1	i	34	i	i	nt	i	i	72
CCCc1nc([N+](=O)[O-])c(S(=O)(=O)c2ccccc2)n1CC(C)C	i	29	i	i	i	i	i	33
COc1ccc(N(C)S(=O)(=O)c2cccc(C(=O)Nc3ccc(-n4cnnn4)cc3)c2)cc1	i	40	i	i	i	i	i	26
FC(F)(F)c1cc(-c2ccccc2)nc(N2CCCCCC2)n1	i	i	i	i	i	i	nt	nt
O=C(Nc1cc(S(=O)(=O)N2CCCCC2)ccc1Cl)c1ccccc1NS(=O)(=O)c1ccc(F)cc1	i	28	i	i	i	63	70	79
O=c1[nH]c2ccc(N/C(=N/S(=O)(=O)c3ccccc3)c3ccccc3)cc2[nH]1	i	29	i	i	i	i	i	i
Fc1ccc2[nH]c3c(N4CCN(c5ccccc5)CC4)ncnc3c2c1	i	i	i	i	i	i	nt	nt
COc1ccccc1NS(=O)(=O)c1cc(-c2cnc(C3CC3)o2)ccc1C	i	nt	nt	i	nt	i	nt	nt
O=Cc1ccc(Sc2nnc(-c3ccccc3)o2)c([N+](=O)[O-])c1	i	i	i	i	i	i	nt	nt
Cc1cc(C)c(Cn2cnc(-c3ccc([N+](=O)[O-])cc3)c2)c(C)c1	i	i	i	i	i	i	nt	nt
O=S(=O)(c1cc(Cl)ccc1Cl)N1CCc2ccccc21	i	nt	nt	i	nt	i	nt	nt
Cc1nc(Nc2ccc3c(c2)OCCO3)c2oc3ccccc3c2n1	i	59.5	i	i	i	i	i	i
COCCCNC(=O)C1=CCN(S(=O)(=O)c2ccc(C)cc2)CC1	i	nt	nt	i	nt	i	nt	nt
OCCSc1nnc(Nc2ccccc2)s1	i	65	i	i	i	i	i	i
Cc1cccc2cc(C#N)c(SCC(=O)NNC(=O)Cc3ccccc3)nc12	i	i	i	i	i	i	nt	nt
N#Cc1ccsc1NC(=O)c1cccc(-n2cnnn2)c1	i	nt	nt	i	nt	i	nt	nt
Clc1cccc(CN2CCN(Cc3ccco3)CC2)c1	i	nt	nt	i	nt	i	nt	nt
COc1ccc(CCN(C)C(=O)C2CCN(Cc3cccc(OC)c3OC)CC2)cc1OC	i	31	i	i	i	i	i	i
Cc1cccn2cc(COc3ccc(-c4ccccc4)cc3)nc12	i	48	i	i	i	i	43	43
O=C(Nc1cccc2c1[nH]c1ccccc12)C(F)(F)F	i	53	i	i	i	i	i	52
SMILES	IEC-6 tox	Ba/F3 V617F tox	BaF3 parental	KLF5 inh	APP transl inh	aSyn 5UTR inh	BaF3 parental 2	JAK2V617F conf
Cn1cc(CN2CCC(n3nccc3NC(=O)CCOc3ccccc3)CC2)cn1	i	nt	nt	i	nt	i	nt	nt
N#C/C(=C/c1ccc(N2CCCCCC2)o1)c1ccc(F)cc1	i	i	i	i	i	i	nt	nt
CCn1c(NC(C)=O)c(-c2ccccc2Cl)c(=O)c2ccccc21	i	nt	nt	i	nt	i	nt	nt
OC1(c2ccc(Cl)c(Cl)c2)C[n+]2ccccc2N1Cc1ccccc1 (configuration not stated)	i	34	i	i	nt	i	i	48
O=S(=O)(c1cnc(Cl)c(Cl)c1)N1CCc2ccccc21	i	25	i	i	nt	i	i	59
CNS(=O)(=O)c1cn(CC(=O)NCc2ccc(N(C)C)cc2)cc1S(=O)(=O)NC	i	nt	nt	i	nt	i	nt	nt
O=C1C(Nc2ccccc2)=C/C(=N/S(=O)(=O)c2cccs2)c2ccccc21	i	46	i	i	i	i	93	96
